The campaign covered roughly 220,000 compounds. About 800 (0.36%) were called active.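 Rule for the calls: active = inhibition above about 30% (limit read from the data); inactive = the rest.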 This excerpt belongs to a sample that is enriched for actives.

For the assay, the target named is Eukaryotic translation initiation factor 4E (Mus musculus) + Eukaryotic translation initiation factor 4 gamma 1 (Homo sapiens) (UniProt P63073+Q04637). Description: blockers of eIF4G binding by eIF4E – biochemical, uHTS, TR-FRET, eIF4GI fragment, primary screen (AID 782).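 Note: 0% = full FRET control wells and 100% = background wells lacking eIF4GI fragment.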 Particulars: TR-FRET eIF4E-eIF4GI(517-606) binding, 2 h; at 21.7 µM; stronger effect = higher value. For orientation: TR-FRET usually uses a lanthanide donor and a delayed reading to cut background.
Sequence of Eukaryotic translation initiation factor 4E (Mus musculus) + Eukaryotic translation initiation factor 4 gamma 1 (Homo sapiens) (P63073 whole entry, looked up, the tested form may be a part): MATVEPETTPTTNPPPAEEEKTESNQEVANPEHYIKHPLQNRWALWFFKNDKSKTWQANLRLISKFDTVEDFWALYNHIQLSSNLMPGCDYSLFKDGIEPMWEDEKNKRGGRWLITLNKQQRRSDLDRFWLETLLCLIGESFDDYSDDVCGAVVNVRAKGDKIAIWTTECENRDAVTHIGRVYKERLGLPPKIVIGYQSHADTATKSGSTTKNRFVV
Sequence of Eukaryotic translation initiation factor 4E (Mus musculus) + Eukaryotic translation initiation factor 4 gamma 1 (Homo sapiens) (Q04637 whole entry, looked up, the tested form may be a part): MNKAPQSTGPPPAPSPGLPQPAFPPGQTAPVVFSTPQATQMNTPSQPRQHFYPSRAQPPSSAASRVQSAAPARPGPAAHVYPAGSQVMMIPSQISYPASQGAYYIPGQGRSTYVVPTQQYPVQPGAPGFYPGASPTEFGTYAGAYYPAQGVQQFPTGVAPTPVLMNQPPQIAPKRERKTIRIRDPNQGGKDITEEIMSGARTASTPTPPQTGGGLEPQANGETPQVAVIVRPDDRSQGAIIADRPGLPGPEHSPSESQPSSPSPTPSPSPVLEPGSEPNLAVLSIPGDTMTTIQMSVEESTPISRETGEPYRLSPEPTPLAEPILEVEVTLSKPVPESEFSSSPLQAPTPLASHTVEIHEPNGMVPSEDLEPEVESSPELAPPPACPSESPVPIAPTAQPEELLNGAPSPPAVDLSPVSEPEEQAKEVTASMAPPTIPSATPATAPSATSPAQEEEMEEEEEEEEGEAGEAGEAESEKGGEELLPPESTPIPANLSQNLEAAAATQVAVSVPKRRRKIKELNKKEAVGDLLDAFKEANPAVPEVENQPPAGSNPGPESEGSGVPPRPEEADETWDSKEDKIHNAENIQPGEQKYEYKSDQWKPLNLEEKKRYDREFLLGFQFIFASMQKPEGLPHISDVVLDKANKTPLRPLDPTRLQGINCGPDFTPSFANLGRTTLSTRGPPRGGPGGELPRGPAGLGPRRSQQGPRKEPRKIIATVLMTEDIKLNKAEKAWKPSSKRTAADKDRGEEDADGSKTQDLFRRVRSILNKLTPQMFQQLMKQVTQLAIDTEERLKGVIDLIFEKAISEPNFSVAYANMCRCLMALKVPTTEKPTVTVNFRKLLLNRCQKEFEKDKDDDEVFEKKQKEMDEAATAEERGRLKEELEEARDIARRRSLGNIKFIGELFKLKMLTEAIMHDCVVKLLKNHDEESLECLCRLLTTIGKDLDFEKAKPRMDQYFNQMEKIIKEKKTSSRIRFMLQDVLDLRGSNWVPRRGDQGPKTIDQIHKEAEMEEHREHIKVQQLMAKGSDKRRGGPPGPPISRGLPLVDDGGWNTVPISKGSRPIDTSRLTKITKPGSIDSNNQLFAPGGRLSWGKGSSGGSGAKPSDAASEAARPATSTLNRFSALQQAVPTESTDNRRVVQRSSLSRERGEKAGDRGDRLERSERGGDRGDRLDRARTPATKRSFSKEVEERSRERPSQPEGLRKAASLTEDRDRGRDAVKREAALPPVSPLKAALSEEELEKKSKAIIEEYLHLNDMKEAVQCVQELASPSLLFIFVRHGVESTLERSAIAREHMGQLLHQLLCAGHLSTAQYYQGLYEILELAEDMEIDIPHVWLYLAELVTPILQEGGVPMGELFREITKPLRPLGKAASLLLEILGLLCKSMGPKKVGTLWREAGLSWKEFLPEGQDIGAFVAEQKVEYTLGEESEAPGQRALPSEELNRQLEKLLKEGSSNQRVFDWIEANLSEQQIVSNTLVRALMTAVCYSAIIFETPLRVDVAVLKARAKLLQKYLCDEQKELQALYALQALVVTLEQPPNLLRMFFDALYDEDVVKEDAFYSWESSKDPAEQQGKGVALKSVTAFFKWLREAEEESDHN
Usually inhibition stands for the change of the read-out against control, counted positive when it falls. As to `CC(=NCC1CCCO1)c1c(O)n(-c2ccccc2)c(=O)[nH]c1=O` (stereo not given), the inhibition is 58.1% (active).
Take `CCC(=NCCc1ccccc1)c1c(O)n(C2CCCCC2)c(=O)[nH]c1=O`: the inhibition is -4.4% (inactive).
Regarding `Cc1ccc(-n2c(O)c(C=NCC3CCCO3)c(=O)[nH]c2=O)c(C)c1` (stereo not given), the inhibition is -0.86% (inactive).
As to `CC1(C)Cc2c(C#N)c(N3CCNCC3)nc(-c3ccco3)c2CS1`, the inhibition was -1.83% (inactive).
Then `COc1ccc(NC(=O)N2CCC3(CC2)OCCO3)c(OC)c1`, with 1.55% (inactive).

Source of the values: PubChem BioAssay AID782 (Emory University Molecular Libraries Screening Center, 2007).
